Data from PubChem BioAssay (NCATS).
Results filed as inconclusive are left out. Entries that show only a call come without a potency. Active and inactive are the calls of the source. Calls follow the shape of the dose curve; as a rule, active = well fitted curve in the direction sought with a large enough effect; inconclusive = small, poorly fitted or top-dose-only effect, or another doubt; inactive = no such curve, though single readings can be large; an effect the other way counts as inactive or inconclusive.

Each compound was assayed against Aldehyde dehydrogenase, mitochondrial (Homo sapiens) (UniProt P05091) (assay: qHTS for Inhibitors of the Aldehyde Dehydrogenase Family (ALDH2) Primary screen (AID 2061308; also: nearly all actives have a fitted effect of over 55% in size)). Conditions: ALDH2 enzyme inhibition qHTS, 1536-well; series mostly up to 56 µM.

Row | SMILES | Potency
1 | C=C(C(=O)O)[C@@H]1CC[C@@]2(C)CC[C@H](O)[C@@]2(C(C)=O)C1 | inactive
2 | Cc1cn([C@H]2C[C@H](N[S+](=O)([O-])c3ccc4c(c3)OCCO4)[C@@H](CO)O2)c(=O)[nH]c1=O | inactive
3 | O=C(Nc1ccc(Cl)cc1)c1ccccc1NCc1ccncc1 | inactive
4 | COc1ccc(C2c3c(nc(Cc4ccccc4)[nH]c3=O)Oc3ccc4ccccc4c32)cc1OC (stereo not given) | inactive
5 | Cc1ccc(Cl)cc1NS(=O)(=O)c1cc2c(cc1Cl)CCC(=O)N2 | inactive
6 | CC(=O)Nc1cccc([S+](=O)([O-])N2CCCN([S+](=O)([O-])c3cccc(NC(C)=O)c3)CC2)c1 | inactive
7 | O=C(C[C@H]1CC[C@@H](C(=O)Nc2ccc(S(=O)(=O)Nc3nccs3)cc2)C1)c1ccccc1 | inactive
8 | COc1cc(O)c(C(CC(=O)N2CCC(Cc3ccccc3)CC2)c2ccc3c(c2)OCO3)c(OC)c1 (stereo not given) | inactive
9 | COCCNc1cc2c(cc1[S+](=O)([O-])Nc1ccc(C)c(C)c1)CCC(=O)N2 | inactive
10 | Cc1ccc(-c2nnc(N3CCC(C(N)=O)CC3)s2)cc1 | inactive
11 | CCOC(=O)c1ccoc1-c1ccc2ncnc(NCc3ccc(C)o3)c2c1 | inactive
12 | CC(=O)c1cccc(NC(=O)c2cnn3c(C)cc(C)nc23)c1 | inactive
13 | Cc1ccc(S(=O)(=O)Nc2ccc(C(=O)Nc3nc(-c4ccccc4)cs3)c(Cl)c2)cc1 | inactive
14 | Cc1ccc(C(=O)NC2CCN(C#N)CC2)cc1 | inactive
15 | CC(C)(C)OC(=O)CC(=O)NNC(=O)c1cc2ccccc2[nH]1 | inactive
16 | Cc1ccc(OCCn2c(CCN[S+](=O)([O-])C3CCCCC3)nc3ccccc32)cc1 | inactive
17 | Cc1cc(C)nc(NC(=S)N2CCN(c3ccc4ncccc4c3[N+](=O)[O-])CC2)c1 | inactive
18 | Fc1cccc(CNc2ncnc3ccc(-c4ccoc4)cc23)c1 | inactive
19 | CN(C)c1ccccc1-c1csc(N2CCC(C(N)=O)CC2)n1 | inactive
20 | Cc1nc(NC2CCCCC2)c2nc(-c3ccccc3)n(CCN3CCCC3)c2n1 | inactive

Row | SMILES | Potency
21 | c1cncc(-c2ccc3ncnc(NCc4cccs4)c3c2)c1 | inactive
22 | COc1c2c(c(C)c3c1C(=O)OC3)OC1(C)CC(O)C3(O)C(C)(C)OC(=O)CCC3(C)C1C2 (stereo not given) | inactive
23 | COC(=O)c1ccc(O)c2ncccc12 | inactive
24 | CCn1c2cc(C)sc2c2cnn(Cc3ccccc3F)c(=O)c21 | inactive
25 | Cc1ccc(OCCn2c(CCNC(=O)C3CCOCC3)nc3ccccc32)cc1 | inactive
26 | O=S(=O)(c1ccc2c(c1)OCCCO2)N1CCN(S(=O)(=O)c2c(F)cccc2F)CC1 | inactive
27 | COc1ccccc1-c1ncc(C)c(NCc2ccc(-c3cccnc3)cc2)n1 | inactive
28 | Cc1cc2c(s1)c1cnn(Cc3cccc(Cl)c3F)c(=O)c1n2C | inactive
29 | C=C1C(=O)OC2CC3(C)C(CC12)C(C)=CC(O)C3OC(C)=O (stereo not given) | inactive
30 | Cc1cccc(-n2cnc3cc(C(=O)NC4CCCCC4)ccc32)c1 | inactive
31 | C/C=C/C=C/C=C/C(=O)O[C@@H]1C=C(CO)[C@](O)(CO)[C@@]2(C)CCCC(C)(C)[C@H]12 | inactive
32 | N#Cc1cc(NC(=O)Nc2nnc(-c3ccncc3)s2)ccc1-c1ccc[nH]1 | inactive
33 | Cc1cc(C)nc(NC(=S)N2CCN(c3ccc(Cl)cc3F)CC2)c1 | inactive
34 | Cc1cccc(CNc2ccnc(-c3cccc(C(F)(F)F)c3)n2)c1 | inactive
35 | CC(=O)Nc1sc2c(c1-c1ccc(F)cc1)CCNC2 | inactive
36 | Cc1cc(C)nc(NC(=S)N2CCN(c3nccc4ccccc34)CC2)c1 | inactive
37 | Cc1ccc(OCCn2c(CCNC(=O)Cc3ccccc3F)nc3ccccc32)cc1 | inactive
38 | O=C(Cn1cc(CNC(=O)c2ccccc2)nn1)Nc1cc(C(F)(F)F)ccc1Cl | inactive
39 | CCOc1ccc(CCNC(=O)c2cc3sccc3n2Cc2ccccc2)cc1OCC | inactive
40 | COC(=O)Nc1sc2c(c1-c1nc3ccccc3s1)CCNC2 | inactive

These compounds were tested against Retinaldehyde dehydrogenase 3 (Homo sapiens) (UniProt P47895) (assay: qHTS for Inhibitors of the Aldehyde Dehydrogenase Family (ALDH1A3) Primary screen (AID 2061315)). Conditions: ALDH inhibition qHTS; series mostly up to 56 µM.

Row | SMILES | Potency
41 | C=C(C(=O)O)[C@@H]1CC[C@@]2(C)CC[C@H](O)[C@@]2(C(C)=O)C1 | inactive
42 | Cc1cn([C@H]2C[C@H](N[S+](=O)([O-])c3ccc4c(c3)OCCO4)[C@@H](CO)O2)c(=O)[nH]c1=O | inactive
43 | O=C(Nc1ccc(Cl)cc1)c1ccccc1NCc1ccncc1 | inactive
44 | COc1ccc(C2c3c(nc(Cc4ccccc4)[nH]c3=O)Oc3ccc4ccccc4c32)cc1OC (stereo not given) | inactive
45 | Cc1ccc(Cl)cc1NS(=O)(=O)c1cc2c(cc1Cl)CCC(=O)N2 | inactive
46 | CC(=O)Nc1cccc([S+](=O)([O-])N2CCCN([S+](=O)([O-])c3cccc(NC(C)=O)c3)CC2)c1 | inactive
47 | O=C(C[C@H]1CC[C@@H](C(=O)Nc2ccc(S(=O)(=O)Nc3nccs3)cc2)C1)c1ccccc1 | inactive
48 | COc1cc(O)c(C(CC(=O)N2CCC(Cc3ccccc3)CC2)c2ccc3c(c2)OCO3)c(OC)c1 (stereo not given) | inactive
49 | COCCNc1cc2c(cc1[S+](=O)([O-])Nc1ccc(C)c(C)c1)CCC(=O)N2 | inactive
50 | Cc1ccc(-c2nnc(N3CCC(C(N)=O)CC3)s2)cc1 | inactive
51 | CCOC(=O)c1ccoc1-c1ccc2ncnc(NCc3ccc(C)o3)c2c1 | inactive
52 | CC(=O)c1cccc(NC(=O)c2cnn3c(C)cc(C)nc23)c1 | inactive
53 | Cc1ccc(S(=O)(=O)Nc2ccc(C(=O)Nc3nc(-c4ccccc4)cs3)c(Cl)c2)cc1 | inactive
54 | Cc1ccc(C(=O)NC2CCN(C#N)CC2)cc1 | inactive
55 | CC(C)(C)OC(=O)CC(=O)NNC(=O)c1cc2ccccc2[nH]1 | inactive
56 | Cc1ccc(OCCn2c(CCN[S+](=O)([O-])C3CCCCC3)nc3ccccc32)cc1 | inactive
57 | Cc1cc(C)nc(NC(=S)N2CCN(c3ccc4ncccc4c3[N+](=O)[O-])CC2)c1 | inactive
58 | Fc1cccc(CNc2ncnc3ccc(-c4ccoc4)cc23)c1 | inactive
59 | CN(C)c1ccccc1-c1csc(N2CCC(C(N)=O)CC2)n1 | inactive
60 | Cc1nc(NC2CCCCC2)c2nc(-c3ccccc3)n(CCN3CCCC3)c2n1 | inactive

Row | SMILES | Potency
61 | c1cncc(-c2ccc3ncnc(NCc4cccs4)c3c2)c1 | inactive
62 | COc1c2c(c(C)c3c1C(=O)OC3)OC1(C)CC(O)C3(O)C(C)(C)OC(=O)CCC3(C)C1C2 (stereo not given) | inactive
63 | COC(=O)c1ccc(O)c2ncccc12 | inactive
64 | CCn1c2cc(C)sc2c2cnn(Cc3ccccc3F)c(=O)c21 | inactive
65 | Cc1ccc(OCCn2c(CCNC(=O)C3CCOCC3)nc3ccccc32)cc1 | inactive
66 | O=S(=O)(c1ccc2c(c1)OCCCO2)N1CCN(S(=O)(=O)c2c(F)cccc2F)CC1 | inactive
67 | COc1ccccc1-c1ncc(C)c(NCc2ccc(-c3cccnc3)cc2)n1 | inactive
68 | Cc1cc2c(s1)c1cnn(Cc3cccc(Cl)c3F)c(=O)c1n2C | inactive
69 | C=C1C(=O)OC2CC3(C)C(CC12)C(C)=CC(O)C3OC(C)=O (stereo not given) | inactive
70 | Cc1cccc(-n2cnc3cc(C(=O)NC4CCCCC4)ccc32)c1 | inactive
71 | C/C=C/C=C/C=C/C(=O)O[C@@H]1C=C(CO)[C@](O)(CO)[C@@]2(C)CCCC(C)(C)[C@H]12 | inactive
72 | N#Cc1cc(NC(=O)Nc2nnc(-c3ccncc3)s2)ccc1-c1ccc[nH]1 | inactive
73 | Cc1cc(C)nc(NC(=S)N2CCN(c3ccc(Cl)cc3F)CC2)c1 | inactive
74 | Cc1cccc(CNc2ccnc(-c3cccc(C(F)(F)F)c3)n2)c1 | inactive
75 | CC(=O)Nc1sc2c(c1-c1ccc(F)cc1)CCNC2 | inactive
76 | Cc1cc(C)nc(NC(=S)N2CCN(c3nccc4ccccc34)CC2)c1 | inactive
77 | Cc1ccc(OCCn2c(CCNC(=O)Cc3ccccc3F)nc3ccccc32)cc1 | inactive
78 | O=C(Cn1cc(CNC(=O)c2ccccc2)nn1)Nc1cc(C(F)(F)F)ccc1Cl | inactive
79 | CCOc1ccc(CCNC(=O)c2cc3sccc3n2Cc2ccccc2)cc1OCC | inactive
80 | COC(=O)Nc1sc2c(c1-c1nc3ccccc3s1)CCNC2 | inactive
